Our source for the binding signal values is paper PMC7862700, “An all-to-all approach to the identification of sequence-specific readers for epigenetic DNA modifications on cytosine”.

Sequence of ELF4 (Q99607 whole entry): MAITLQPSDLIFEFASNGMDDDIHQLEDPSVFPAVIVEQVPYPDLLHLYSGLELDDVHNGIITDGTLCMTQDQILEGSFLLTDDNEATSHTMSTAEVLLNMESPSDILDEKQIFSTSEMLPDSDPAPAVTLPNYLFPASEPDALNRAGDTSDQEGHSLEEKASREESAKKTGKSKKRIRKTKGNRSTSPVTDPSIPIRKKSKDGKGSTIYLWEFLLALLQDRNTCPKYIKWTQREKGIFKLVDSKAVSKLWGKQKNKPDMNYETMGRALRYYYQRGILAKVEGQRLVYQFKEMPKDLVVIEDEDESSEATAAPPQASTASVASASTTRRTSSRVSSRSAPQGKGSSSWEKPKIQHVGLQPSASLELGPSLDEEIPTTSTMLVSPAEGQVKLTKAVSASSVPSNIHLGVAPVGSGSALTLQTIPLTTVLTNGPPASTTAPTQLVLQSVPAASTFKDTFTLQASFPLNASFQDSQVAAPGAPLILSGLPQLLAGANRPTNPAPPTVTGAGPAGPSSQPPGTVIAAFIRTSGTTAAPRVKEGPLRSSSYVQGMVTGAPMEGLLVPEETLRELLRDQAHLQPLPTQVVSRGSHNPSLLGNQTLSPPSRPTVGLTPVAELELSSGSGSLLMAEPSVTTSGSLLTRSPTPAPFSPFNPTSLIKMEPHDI
Sequence of HSF1 (Q00613 whole entry, the tested form may be a part): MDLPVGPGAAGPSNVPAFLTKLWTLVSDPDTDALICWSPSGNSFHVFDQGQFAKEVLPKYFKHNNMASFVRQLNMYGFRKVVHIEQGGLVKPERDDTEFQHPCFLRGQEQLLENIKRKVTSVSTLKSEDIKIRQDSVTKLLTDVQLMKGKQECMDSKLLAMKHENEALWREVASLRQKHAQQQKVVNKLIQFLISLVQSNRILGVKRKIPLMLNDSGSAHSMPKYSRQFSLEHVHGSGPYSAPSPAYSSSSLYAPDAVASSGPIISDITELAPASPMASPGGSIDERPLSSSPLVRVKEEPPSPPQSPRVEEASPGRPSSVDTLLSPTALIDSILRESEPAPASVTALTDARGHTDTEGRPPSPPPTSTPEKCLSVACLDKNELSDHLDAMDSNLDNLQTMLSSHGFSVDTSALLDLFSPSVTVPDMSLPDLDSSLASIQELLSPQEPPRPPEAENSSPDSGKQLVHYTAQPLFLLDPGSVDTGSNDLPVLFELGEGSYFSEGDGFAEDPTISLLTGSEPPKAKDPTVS

The first experiment has as its target HSF1 (Homo sapiens, UniProt Q00613 1-529). The experiment in a line: DAPPL (digital affinity profiling via proximity ligation, sequencing); 10 mM Tris-HCl pH 7.5, 50 mM NaCl, 1 mM DTT, 4% glycerol, room temperature, 30 min; GST-TFs on glutathione beads, 16-mer random dsDNA library, 0.1% formaldehyde crosslink after washing; high values mean tight binding. The note with it: protein: recombinant; tags: N-terminal GST; chain copies: 3; dsDNA, one strand shown. An outline of the steps: (§1)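 In yeast, human transcription factors were expressed with a GST fusion, then pulled down on glutathione beads and given DNA barcodes. Pooled with a tag-only sample, they were exposed to 200 nmole of a 16-mer random double-stranded DNA library (Tris/NaCl/DTT/glycerol buffer, room temperature, 30 min), washed, crosslinked with 0.1% formaldehyde, proximity-ligated using BsaI/T4 ligase for 1 h at 37 °C, PCR-amplified and read on an Illumina NextSeq500. Each hexamer's frequency of reads for a factor, divided by the matching frequency for the tag-only sample, gives the binding signal.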
As for CACTTG, the binding signal was 1.12 fold enrichment (6-mer frequency, TF over GST control).

Regarding TACGTT, the binding signal is 1.24 fold enrichment (6-mer frequency, TF over GST control).

Regarding CATTCG, the binding signal was 1.64 fold enrichment (6-mer frequency, TF over GST control).

For CCTTCG, the binding signal is 1.88 fold enrichment (6-mer frequency, TF over GST control).

Take TGACCT: the binding signal was 1.5 fold enrichment (6-mer frequency, TF over GST control).

On to TATAAC, for which the binding signal is 1.15 fold enrichment (6-mer frequency, TF over GST control).

As for CTTTCA, the binding signal was 1.28 fold enrichment (6-mer frequency, TF over GST control).

Regarding AATATT, the binding signal was 1.93 fold enrichment (6-mer frequency, TF over GST control).

Take CTTGCA: the binding signal was 1.12 fold enrichment (6-mer frequency, TF over GST control).

Take TTGCGG: the binding signal was 1.04 fold enrichment (6-mer frequency, TF over GST control).

Turning to TCTGTT, the binding signal was 1.43 fold enrichment (6-mer frequency, TF over GST control).

As to TCCTGG, the binding signal was 1.29 fold enrichment (6-mer frequency, TF over GST control).

Consider CGAAAA, for which the binding signal was 1.85 fold enrichment (6-mer frequency, TF over GST control).

With TAATCC, the binding signal is 4.27 fold enrichment (6-mer frequency, TF over GST control).

TTTCTT: the binding signal was 1.7 fold enrichment (6-mer frequency, TF over GST control).

In the case of CTCAGC, the binding signal was 1.1 fold enrichment (6-mer frequency, TF over GST control).

With ACTTGT, the binding signal was 1.12 fold enrichment (6-mer frequency, TF over GST control).

As for CTTCTA, the binding signal was 3.31 fold enrichment (6-mer frequency, TF over GST control).

For TTCGAT, the binding signal was 1.79 fold enrichment (6-mer frequency, TF over GST control).

For the sequence TCTCCG, the binding signal was 1.43 fold enrichment (6-mer frequency, TF over GST control).

A further experiment concerns the target T1, SPIC (Homo sapiens, UniProt Q8N5J4 1-248).
T1 sequence: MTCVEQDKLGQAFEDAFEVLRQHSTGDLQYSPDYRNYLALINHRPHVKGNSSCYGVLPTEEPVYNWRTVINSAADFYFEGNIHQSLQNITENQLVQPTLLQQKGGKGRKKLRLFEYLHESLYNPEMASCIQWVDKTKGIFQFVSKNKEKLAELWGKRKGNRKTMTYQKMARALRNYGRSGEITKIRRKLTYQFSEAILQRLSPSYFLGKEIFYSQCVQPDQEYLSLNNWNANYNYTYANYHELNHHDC
Described as above. Particulars: protein: recombinant; tags: N-terminal GST; dsDNA, one strand shown. An outline of the steps:
as §1
For the sequence TGGCAA, the binding signal is 1.13 fold enrichment (6-mer frequency, TF over GST control).

For AATAAC, the binding signal is 1.42 fold enrichment (6-mer frequency, TF over GST control).

For the sequence ATTTGT, the binding signal is 1.35 fold enrichment (6-mer frequency, TF over GST control).

As to CTGGCA, the binding signal was 1.28 fold enrichment (6-mer frequency, TF over GST control).

Take GCTTAT: the binding signal was 1.42 fold enrichment (6-mer frequency, TF over GST control).

As for TGTCTA, the binding signal was 1.35 fold enrichment (6-mer frequency, TF over GST control).

Turning to GCCGAT, the binding signal is 1.03 fold enrichment (6-mer frequency, TF over GST control).

With ATTGGG, the binding signal was 1.26 fold enrichment (6-mer frequency, TF over GST control).

Regarding TTGATC, the binding signal was 1.25 fold enrichment (6-mer frequency, TF over GST control).

Take AATCGC: the binding signal is 1.08 fold enrichment (6-mer frequency, TF over GST control).

Turning to CCTCTC, the binding signal is 1.46 fold enrichment (6-mer frequency, TF over GST control).

Regarding CCTCTT, the binding signal is 1.52 fold enrichment (6-mer frequency, TF over GST control).

With TTTGGA, the binding signal was 1.28 fold enrichment (6-mer frequency, TF over GST control).

For the sequence TCTACA, the binding signal is 1.44 fold enrichment (6-mer frequency, TF over GST control).

TCTCGC: the binding signal is 1.4 fold enrichment (6-mer frequency, TF over GST control).

Consider CTGATG, for which the binding signal is 1.79 fold enrichment (6-mer frequency, TF over GST control).

On to CTGATC, for which the binding signal is 1.57 fold enrichment (6-mer frequency, TF over GST control).

Turning to CTCATC, the binding signal was 1.49 fold enrichment (6-mer frequency, TF over GST control).

Turning to ATATTT, the binding signal is 1.45 fold enrichment (6-mer frequency, TF over GST control).

Take TACAAT: the binding signal is 1.25 fold enrichment (6-mer frequency, TF over GST control).

On to CACTTG, for which the binding signal was 1.12 fold enrichment (6-mer frequency, TF over GST control).

In the case of TACGTT, the binding signal is 1.47 fold enrichment (6-mer frequency, TF over GST control).

As to CATTCG, the binding signal is 1.3 fold enrichment (6-mer frequency, TF over GST control).

For the sequence CCTTCG, the binding signal is 1.31 fold enrichment (6-mer frequency, TF over GST control).

For the sequence TGACCT, the binding signal was 1.79 fold enrichment (6-mer frequency, TF over GST control).

Turning to TATAAC, the binding signal was 1.2 fold enrichment (6-mer frequency, TF over GST control).

On to CTTTCA, for which the binding signal is 1.37 fold enrichment (6-mer frequency, TF over GST control).

In the case of AATATT, the binding signal was 1.45 fold enrichment (6-mer frequency, TF over GST control).

In the case of CTTGCA, the binding signal was 1.28 fold enrichment (6-mer frequency, TF over GST control).

Take TTGCGG: the binding signal was 1.47 fold enrichment (6-mer frequency, TF over GST control).

On to TCTGTT, for which the binding signal is 1.31 fold enrichment (6-mer frequency, TF over GST control).

With TCCTGG, the binding signal was 1.54 fold enrichment (6-mer frequency, TF over GST control).

On to CGAAAA, for which the binding signal was 1.07 fold enrichment (6-mer frequency, TF over GST control).

In the case of TAATCC, the binding signal is 1.14 fold enrichment (6-mer frequency, TF over GST control).

Consider TTTCTT, for which the binding signal is 1.24 fold enrichment (6-mer frequency, TF over GST control).

Regarding CTCAGC, the binding signal is 1.16 fold enrichment (6-mer frequency, TF over GST control).

Turning to ACTTGT, the binding signal was 1.08 fold enrichment (6-mer frequency, TF over GST control).

Consider CTTCTA, for which the binding signal is 1.28 fold enrichment (6-mer frequency, TF over GST control).

Regarding TTCGAT, the binding signal is 1.3 fold enrichment (6-mer frequency, TF over GST control).

For the sequence TCTCCG, the binding signal is 1.55 fold enrichment (6-mer frequency, TF over GST control).

Another experiment has as its target ELF4 (Homo sapiens, UniProt Q99607 1-663). The experiment is described as above. Particulars: protein: recombinant; tags: N-terminal GST; dsDNA, one strand shown. In outline: as §1
On to TGGCAA, for which the binding signal is 1.21 fold enrichment (6-mer frequency, TF over GST control).

With AATAAC, the binding signal is 1.32 fold enrichment (6-mer frequency, TF over GST control).

For the sequence ATTTGT, the binding signal is 1.32 fold enrichment (6-mer frequency, TF over GST control).

Regarding CTGGCA, the binding signal was 1.35 fold enrichment (6-mer frequency, TF over GST control).

As for GCTTAT, the binding signal was 1.23 fold enrichment (6-mer frequency, TF over GST control).

TGTCTA: the binding signal is 1.2 fold enrichment (6-mer frequency, TF over GST control).

With GCCGAT, the binding signal is 1.16 fold enrichment (6-mer frequency, TF over GST control).

For ATTGGG, the binding signal was 1.19 fold enrichment (6-mer frequency, TF over GST control).

Consider TTGATC, for which the binding signal was 1.14 fold enrichment (6-mer frequency, TF over GST control).

As to AATCGC, the binding signal was 1.14 fold enrichment (6-mer frequency, TF over GST control).

For the sequence CCTCTC, the binding signal is 1.48 fold enrichment (6-mer frequency, TF over GST control).

Take CCTCTT: the binding signal was 1.56 fold enrichment (6-mer frequency, TF over GST control).

Consider TTTGGA, for which the binding signal was 1.12 fold enrichment (6-mer frequency, TF over GST control).

As for TCTACA, the binding signal is 1.15 fold enrichment (6-mer frequency, TF over GST control).

As to TCTCGC, the binding signal was 1.75 fold enrichment (6-mer frequency, TF over GST control).

In the case of CTGATG, the binding signal was 1.79 fold enrichment (6-mer frequency, TF over GST control).

On to CTGATC, for which the binding signal was 1.41 fold enrichment (6-mer frequency, TF over GST control).

In the case of CTCATC, the binding signal is 1.35 fold enrichment (6-mer frequency, TF over GST control).

Regarding ATATTT, the binding signal is 1.53 fold enrichment (6-mer frequency, TF over GST control).

As to TACAAT, the binding signal was 1.26 fold enrichment (6-mer frequency, TF over GST control).

On to CACTTG, for which the binding signal was 1.45 fold enrichment (6-mer frequency, TF over GST control).

Take TACGTT: the binding signal is 1.23 fold enrichment (6-mer frequency, TF over GST control).

Take CATTCG: the binding signal is 1.18 fold enrichment (6-mer frequency, TF over GST control).

Consider CCTTCG, for which the binding signal is 1.39 fold enrichment (6-mer frequency, TF over GST control).

As for TGACCT, the binding signal was 1.82 fold enrichment (6-mer frequency, TF over GST control).

For TATAAC, the binding signal is 1.2 fold enrichment (6-mer frequency, TF over GST control).

Consider CTTTCA, for which the binding signal is 1.44 fold enrichment (6-mer frequency, TF over GST control).

Regarding AATATT, the binding signal is 1.38 fold enrichment (6-mer frequency, TF over GST control).

Consider CTTGCA, for which the binding signal was 1.41 fold enrichment (6-mer frequency, TF over GST control).

Regarding TTGCGG, the binding signal was 1.3 fold enrichment (6-mer frequency, TF over GST control).

Turning to TCTGTT, the binding signal was 1.39 fold enrichment (6-mer frequency, TF over GST control).

In the case of TCCTGG, the binding signal is 1.53 fold enrichment (6-mer frequency, TF over GST control).

Consider CGAAAA, for which the binding signal was 1.11 fold enrichment (6-mer frequency, TF over GST control).

As to TAATCC, the binding signal is 1.23 fold enrichment (6-mer frequency, TF over GST control).

Take TTTCTT: the binding signal is 1.33 fold enrichment (6-mer frequency, TF over GST control).

For CTCAGC, the binding signal was 1.27 fold enrichment (6-mer frequency, TF over GST control).

As to ACTTGT, the binding signal was 1.37 fold enrichment (6-mer frequency, TF over GST control).

With CTTCTA, the binding signal was 1.38 fold enrichment (6-mer frequency, TF over GST control).

For TTCGAT, the binding signal was 1.27 fold enrichment (6-mer frequency, TF over GST control).

Take TCTCCG: the binding signal is 1.59 fold enrichment (6-mer frequency, TF over GST control).
